Measured values as given in PubChem BioAssay.
The source made the active and inactive calls.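 How the source made its calls: active means GFP response above 150% of the DMSO level; inconclusive means fewer than 70 events counted for a yeast strain; inactive means the rest.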

Test: yeast AGP1-GFP fluorescence change, single-dose – cell-based, flow cytometry, S. cerevisiae, cherry picks, confirmation (AID 2273);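 further: median GFP channel fluorescence over the whole cell population gate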
Conditions: S. cerevisiae AGP1-GFP strain, 3 h, at 10 µM

Structure (SMILES)	GFP response, % of DMSO
Nc1nc2c(ncn2COCCO)c(=O)[nH]1	102% (inactive)
O=c1[nH]c(=O)n([C@H]2C[C@H](O)[C@@H](CO)O2)cc1F	102% (inactive)
C[C@]12CCC(=O)C=C1CC[C@@H]1[C@@H]2C(=O)C[C@@]2(C)[C@H]1CC[C@]2(O)C(=O)CO	104% (inactive)
CC(=O)[C@@]1(O)CC[C@H]2[C@@H]3CCC4=CC(=O)CC[C@]4(C)[C@H]3CC[C@@]21C	96.5% (inactive)
O=C(CSc1ccc(-c2ccccn2)nn1)N1CCCCC1	103% (inactive)
COc1ccc(-c2cc3cc(C(=O)O)ccn3c2C(=O)c2ccccc2)cc1	98.3% (inactive)
Cc1ccc(/C=C/C(=O)c2ccc([N+](=O)[O-])o2)cc1	107% (inactive)
CC[n+]1cc(C)ccc1/C=C/c1ccc(N(C)C)cc1	104% (inactive)
O=[N+]([O-])c1cc(/C=N/O)ccc1Oc1ccccc1Cl	135% (inactive)
CC(=O)Nc1ccc(NC(=O)CSc2ncc(C(=O)Nc3ccccc3)c(=O)n2C)cc1	103% (inactive)
O=[N+]([O-])c1ccc(-c2cn3nc(-c4ccccc4)c(-c4ccccc4)nc3n2)cc1	106% (inactive)
CCOc1cc(/C=C2\C(=N)N3N=C(S(=O)(=O)CC)SC3=NC2=O)ccc1OC(=O)c1ccco1	100% (inactive)
CN1CCN(C(=O)CC2C(=O)NCCN2Cc2ccc(-c3ccccc3)cc2)CC1 (configuration not stated)	99.7% (inactive)
CCn1cc(/C=C/c2cc[n+](C)cc2)c2ccccc21	108% (inactive)
Cc1cc(N2CCCCC2)n2nc(C)c(-c3ccccc3)c2n1	95% (inactive)
Cc1nnc(NC(=O)c2ccc(S(=O)(=O)N(C)Cc3ccccc3)cc2)o1	91.2% (inactive)
O=S(=O)(c1ccccc1)c1ccc(C(F)(F)F)cn1	101% (inactive)
Cc1cc(C)nc(/N=c2/ssnc2Cl)c1	111% (inactive)
Cn1cnc([N+](=O)[O-])c1S(=O)(=O)c1cccc(Cl)c1	113% (inactive)
CN(C)c1ccc(N=Cc2nc(-c3ccccc3)oc2OC(=O)c2cccc(Br)c2)cc1	98.1% (inactive)
CCCn1c(=N)c(C(=O)NC2CCCC2)cc2c(=O)n3cccc(C)c3nc21	104% (inactive)
CN=C(NC)SC1CC(=O)N(c2ccccc2)C1=O (configuration not stated)	93.5% (inactive)
O=C(Nc1cc(Sc2ccccn2)cc([N+](=O)[O-])c1)c1cccc(Cl)c1	103% (inactive)
COc1ccc(NC2=C(Cl)C(=O)N(CCc3ccccc3)C2=O)c(OC)c1	97.9% (inactive)

Structure (SMILES)	GFP response, % of DMSO
CCC(Sc1nc(=O)cc(N)n1-c1ccccc1)C(=O)Nc1cc(C)on1 (configuration not stated)	102% (inactive)
Cc1[nH]n(-c2ccccc2)c(=O)c1C(c1ccccc1[N+](=O)[O-])C(C#N)C#N (configuration not stated)	98.9% (inactive)
O=C1c2cccc3cccc(c23)C(=O)N1c1cccnc1	98.7% (inactive)
Cn1ncc(S(=O)(=O)Cc2ccccc2)c(Cl)c1=O	79.1% (inactive)
Cc1noc2ncnc(Sc3ccc(Cl)cc3)c12	94.7% (inactive)
CSc1ccc(/C=C/C(=O)c2c(O)cc(C)oc2=O)cc1	96.3% (inactive)
CCN(CC)S(=O)(=O)c1ccc(O)c(C(=O)OCC(=O)NC2CCCC2)c1	102% (inactive)
O=C(Nc1ccc(F)cc1)c1cc2cc(Cl)ccc2[nH]1	102% (inactive)
O=c1cc(-c2c(F)c(F)c(F)c(F)c2F)oc2c(F)c(F)c(F)c(F)c12	113% (inactive)
O=C(Nc1c(-c2ccccc2)nc2ccccn12)c1ccco1	98.9% (inactive)
O=C(/C=C/c1ccccc1)c1ccccc1O	108% (inactive)
COc1ccc(C(=O)c2nccc3ccccc23)cc1	100% (inactive)
COc1ccc(C2CC(c3c(-c4ccccc4)c4cc(Cl)ccc4[nH]c3=O)=NN2S(C)(=O)=O)cc1 (configuration not stated)	99.9% (inactive)
Cc1cc(C)c2c(c1)/C(=C/C(=O)c1ccc(Br)s1)C(=O)N2	97.8% (inactive)
COc1ccc(N2C(=O)C(Cl)=C(Nc3c(C)n(C)n(-c4ccccc4)c3=O)C2=O)cc1	89% (inactive)
CS(=O)(=O)c1sc(C#N)c2c1C(=O)CC(c1ccccc1)C2 (configuration not stated)	117% (inactive)
O=C(Nc1nc(-c2ccccc2)cs1)c1cccc([N+](=O)[O-])c1	108% (inactive)
CCCc1[nH]nc2c1C(c1ccc(OC(=O)N3CCOCC3)cc1)C(C#N)=C(N)O2 (configuration not stated)	102% (inactive)
O=C(Nc1ccc(F)cc1)C1CCCN(c2cnccn2)C1 (configuration not stated)	105% (inactive)
CCOCCCNC(=O)/C(C#N)=C/c1ccc([N+](=O)[O-])o1	122% (inactive)
O=C(OCn1ncc(Br)c(Br)c1=O)c1ccccc1Cl	105% (inactive)
O=[N+]([O-])c1ccc(Sc2ccc(Cl)c(Cl)c2)nc1	101% (inactive)
Clc1ccc(-c2nnnn2-c2ccc(Cl)cc2)cc1	95.9% (inactive)
